Assay results: PubChem BioAssay AID1508600 (Functional Genomics Laboratory (NCATS/FGL), 2020)
About 3,700 (7%) of roughly 53,000 sequences were called active. The sample as a whole holds a higher share of actives than the screen did. A number with no mark means an inactive call.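 Rule for the calls: active = gene knockdowns whose robust z-score for IL-1 alpha signal is at least 2 or at most -2, so actives lie on both sides; inactive = the rest.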

test: Components of the Cytosolic LPS Sensing Pathway: Gene Identification via Genome-wide siRNA Screen; settings: RAW264.7 macrophages, IL-1a HTRF, actives lie on both sides, screened at 100 nM (by protocol), cells primed 5 h with Pam3CSK4 first;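 note: robust z of the log signal after scaling to non-targeting control siRNA wells of the plate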
In short: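 RAW264.7; siRNA 100 nM final, RNAiMAX, 48h 37 degrees C; Pam3CSK4 5 h; LipidA + TransIT-TKO 24 h; IL-1a HTRF; CellTiter-Glo viability; robust z vs negative-control median.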

Row | Sequence | z-score
1 | GGUCAUUUCAAGUGCUAAGTT against Adgra1 | 2.76 (active)
2 | GGGACUCAGUGUUUAUUGATT against Thsd4 | 0.216
3 | GGAGAUCAAAGAAUCUUGGTT against Arhgap45 | -4.45 (active)
4 | GCCAGAGUACCACAUUAGUTT against Pcdhga4 | 0.921
5 | CUUAAAGGAAUCCUGGUGGTT against Fam169b | 0.0229
6 | GGCUUCAUAAGAUCAAAGATT against Lca5l | -2.88 (active)
7 | GGCUACGUGAAGGAACAGUTT against Rps10 | 0.397
8 | GCCUGAUUGACUUAGAGUCTT against Eps8 | 0.821
9 | CCCUCACAACUUGAAGGACTT against Ccnk | -0.882
10 | GGUGGGAAGAUAGAUAAAATT against Mamstr | 3.28 (active)
11 | GGUUUUACAUUCUGUGUUUTT against Spata9 | -0.898
12 | GGAGACCAAAAAGAAAUAATT against Cmas | 0.622
13 | GGCGACAGCGUAAAAGUACTT against Lyst | -0.347
14 | GGGACGGAGAAAAGCUUUUTT against Olfr419 | 3.92 (active)
15 | GGUUAAAAUGUUGAUUGCUTT against Ndrg4 | -0.654
16 | GGGCUGACUUCCUAUGACCTT against Adra2c | 2.14 (active)
17 | CGAGCAUGCAUUCAAAGGATT against Lrrc3b | 1.33
18 | GCAGUAGGUUGCACACAUATT against Art1 | -2.11 (active)
19 | GCUCUACCUCAGAUAAAGGTT against Banf2 | -2.45 (active)
20 | GGAGGUAGGAGCCAUAAGATT against Pter | -0.58
21 | GCACCUAGCAUAGCAAUGGTT against Slc24a1 | 0.695
22 | GGAGCAAUUAAAGGUGUCATT against Fpr-rs3 | -0.159

Row | Sequence | z-score
23 | CCAAAAUCGGGAAAGGAAATT against Ldb2 | -0.00816
24 | CGACUCUUGCCUGUUCGUGTT against Adamtsl5 | -2.48 (active)
25 | GGACAUGCUCUAUAAGAAGTT against Pabpc5 | -0.642
26 | GCAUGUAGCCUGGCCUUCUTT against Zfp458 | -0.591
27 | GGAGAGACGUAAGAGGCGATT against Zrsr2 | 0.0858
28 | GGCCUUCAUUGAGAUGAACTT against Ptbp1 | -1.17
29 | GCGACUUAGAAAAGAACAGTT against Ccdc58 | 1.91
30 | CCUUGGAUGUAUUCAUAUATT against Prkar2a | 0.255
31 | GGAAUUGUCUAACAGGCUGTT against Hoxd12 | -0.025
32 | CCGACACAAGAUGCUCAGUTT against Tmem9 | -2.3 (active)
33 | GGAUCAACUGGUGACACAGTT against Preb | -0.00996
34 | CCACCACCAUCUAAAUAUATT against Ckap2l | -1.62
35 | GGUGGUUUUCAUGUUUCCCTT against Olfr574 | -1.48
36 | GCCUCUGAAAGUGUAAUUATT against Ccdc103 | 0.184
37 | CGUAUUAACGACAUAAGAGTT against Nckap1 | -0.169
38 | GGCAAGUGAGGAAAAGAGGTT against Setd1a | -0.741
39 | GGACUGAAAUGUCUUAGACTT against Selenow | -1.21
40 | CCUAUUGUGAGCUUAAUGCTT against Nrxn2 | -0.74
41 | GGAGAAGAAAGAAAAGCUUTT against Nusap1 | -1.74
42 | GGUCCUGGACAAAGUGUUUTT against Tubgcp5 | 2.48 (active)
43 | GCAGGAGUAAGAAUGAAUGTT against Luzp1 | 0.999
44 | GGAACAGCAGCAGAGUGAATT against Gkap1 | -1.09

Row | Sequence | z-score
45 | CAUCGUGUGAAACUGGAGATT against Carmil3 | 0.608
46 | CCUGGUUAAAGGUUAUCCATT against Commd7 | -3.9e-05
47 | GGACAGCUUCAUCAAGCCUTT against Cep89 | -0.628
48 | GGGUCCUCUGAAAGUUACCTT against Fndc5 | 0.497
49 | GGAAUACAUUCCUUUUAAGTT against Gpx3 | -1.27
50 | GCCUUUGCACAGUUUGGACTT against BC002059 | -1.13
51 | GGUACAGAAUAUGUCACAGTT against Olfm3 | 0.627
52 | CCCUCUCUGGGACUACAUATT against Zfp395 | 0.00687
53 | GGCGAUGGAAAGACUGCACTT against Hus1b | 0.311
54 | GGACAAGAUAGGAGGAGACTT against Abhd16a | -0.776
55 | GCUCCUGUACAGUUCAAACTT against Mrpl17 | 0.0768
56 | CCUUGUAGCUCUUUAUAAATT against Strn | 2.24 (active)
57 | GCUAUAACCUCACCGAGAATT against Tedc2 | 2.09 (active)
58 | CCACUUCUCUAAGACAAUCTT against Acox3 | -0.107
59 | GGAUGAAGAUGAAAAGGAATT against Ube3a | -0.519
60 | CCAUCUUGGGUUCUGGUCATT against Zc3h4 | -0.204
61 | CCAUAUGUAGCUAUGGUUATT against Cul2 | 0.741
62 | GCAUUCAGACCAUGACACUTT against Trim30d | 0.914
63 | CCAUCCUCAACAAGAUCGATT against Rab4b | 2.25 (active)
64 | GCCUAUACUAUAGAAUUACTT against Sgsm2 | 2.2 (active)
65 | GGAACUUAAGACUUUCAAGTT against Abcf2 | 0.904
66 | GCCAUAAGAUGCUACAGUGTT against Tubb6 | 1.53

Row | Sequence | z-score
67 | GGACAAGGAUAGUAGUAAGTT against Parp1 | -0.122
68 | GGUCCAAGAGGAAAGACAATT against Adarb2 | 0.67
69 | GGUUUGUUUUACAAAAUGCTT against Zdhhc5 | 0.37
70 | GGUGCAUUCCUUGUGAAUGTT against Ctbp2 | 0.141
71 | GGCUUUUGACUUUACCCUATT against Acy3 | -1.3
72 | GCCAAGCUUGUCCAUUGAUTT against Akap9 | -0.443
73 | GGUUCUAGAUGCUAAUAAGTT against Ciao3 | -0.381
74 | GGAUGACGAAGCCUAUGAUTT against Nacc2 | -1.16
75 | GGUGAUGGAGAAGAGAAGATT against Fam107b | 2.88 (active)
76 | GGAGGAUUCCCUCUAUAUUTT against Slc33a1 | 0.118
77 | GGAGCAGUUGUGUUUAACATT against Psg17 | 0.596
78 | GGAAAUCAGAGAGAAGAUGTT against Nubp1 | -1.53
79 | GCUCAGAAGUCCAAGAUACTT against Casp12 | -1.86
80 | GGAAUCAACUUGGUGGCUCTT against Rxrg | -0.0611
81 | GCCGCUGCACUACAAUUUGTT against Trhde | 0.717
82 | GGCCAAUGCACUGUGUUACTT against Tinag | 1.25
83 | GCCAGUUGUGACAAAACUATT against Abca1 | -1.22
84 | CCUCAAUUUCGAAGACCCUTT against Asb6 | 1.84
85 | GGUUAUAUGCAGAGGAACUTT against Arid1a | -0.436
86 | CGCGUAUCUGACCAGGUCATT against Ermard | 0.889
87 | GGAUAUUCAGCACUGGGAATT against Rrm2 | -0.525
88 | CCACCCUGAUUUAAGAAGGTT against Ndufs3 | 2.53 (active)

Row | Sequence | z-score
89 | GCUGAACAAUUUUCAACAATT against Sclt1 | -0.958
90 | CGACAUGUCAAAACUCACGTT against Zfp791 | 1.22
91 | GGCAUACAAAGCCCUCUAUTT against Kcnrg | -0.457
92 | CUUUUACACCAUCAUGACGTT against Mrgpra5 | -2.06 (active)
93 | GGUAGUGAAUGAACUCUUUTT against Bcl2l1 | -1.41
94 | UUUACUAGACCUGAUGGCUTT against Olfr815 | 0.732
95 | GGACAUGUGGAAAUGGAUATT against Arhgap4 | 1.97
96 | GGAAUCUAUGAACAUGUUUTT against Pcdh12 | -0.433
97 | GGCUGGAGCCUCAAAUAUCTT against Rapsn | -0.574
98 | GCUACAGACUGAACAAUGATT against Rbm17 | -2.08 (active)
99 | GGUCCCAGACUGAGUGAAATT against Epo | -0.302
100 | GGAUUCGGACUUCAUAAUCTT against Dpp10 | 0.256
101 | CCAGCUAGUGAUGUCAAAATT against Bri3bp | -0.0406
102 | CCCUGUAUAUAUGAUGACATT against Ldhd | -1.83
103 | CCGGUUGAGUUCACAGAAUTT against Atad3aos | -2.44 (active)
104 | GGUGUGGUCAUUCCAAAUGTT against Ms4a8a | 0.042
105 | GCUGUGUAGCAUUUUAACATT against Ank2 | -0.0376
106 | GGAAAUGAAGCAUCUGUAUTT against Txnip | -2.3 (active)
107 | CCUGGAUGCAGGUUAAGCUTT against Dppa5a | -0.817
